Data taken from PubChem BioAssay (NCATS).
Inconclusive results are not listed. The source made the active and inactive calls. Calls follow the shape of the dose curve; as a rule, active = well fitted cell-killing curve with a large enough effect; inconclusive = small, poorly fitted or top-dose-only effect, or effect the other way; inactive = no such curve, though single readings can be large or run the other way.

Columns and labels:
[1] = Quantitative High-Throughput drug screen in 47 multiple myeloma cell lines against the NCATS MIPE library collection: OCIMY1_PLB cell viability assay (AID 1918979); also: series mostly up to about 46 µM; nearly all actives have a fitted effect of over 35% in size
Summary of the method: (§1)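 ATP-based CellTiter-Glo luminescence after 48 h drug exposure (37 °C, 5% CO2) of 500 myeloma cells per well. DMSO-only wells set 100% viability, media-only wells 0%; MIPE 4.0 library added by pin tool.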

[2] = Quantitative High-Throughput drug screen in 47 multiple myeloma cell lines against the NCATS MIPE library collection: LP1_DSMZ cell viability assay (AID 1918982); also: nearly all actives have a fitted effect of over 35% in size; also: potency is read from the fitted curve at half-maximal effect
Summary of the method: as §1

[3] = Quantitative High-Throughput drug screen in 47 multiple myeloma cell lines against the NCATS MIPE library collection: KMS28PE_JCRB cell viability assay (AID 1918983); also: nearly all actives have a fitted effect of over 35% in size; also: potency is read from the fitted curve at half-maximal effect
Summary of the method: as §1

[4] = Quantitative High-Throughput drug screen in 47 multiple myeloma cell lines against the NCATS MIPE library collection: SKMM1_PLB cell viability assay (AID 1919863); settings: SKMM1 myeloma viability, CellTiter-Glo ATP, 48 h; viability: hits give low values; also: nearly all actives have a fitted effect of over 35% in size; also: potency is read from the fitted curve at half-maximal effect; as to viability: series mostly up to about 46 µM
Summary of the method: as §1

[5] = Quantitative High-Throughput drug screen in 47 multiple myeloma cell lines against the NCATS MIPE library collection: U266_ATCC cell viability assay (AID 1919864); also: nearly all actives have a fitted effect of over 35% in size; also: potency is read from the fitted curve at half-maximal effect
Summary of the method: as §1

[6] = Quantitative High-Throughput drug screen in 47 multiple myeloma cell lines against the NCATS MIPE library collection: XG1_PLB cell viability assay (AID 1919866); also: nearly all actives have a fitted effect of over 35% in size; also: potency is read from the fitted curve at half-maximal effect
Summary of the method: as §1

[7] = Quantitative High-Throughput drug screen in 47 multiple myeloma cell lines against the NCATS MIPE library collection: PCM6_Riken cell viability assay (AID 1919870); also: nearly all actives have a fitted effect of over 30% in size; also: potency is read from the fitted curve at half-maximal effect
Summary of the method: as §1

[8] = Quantitative High-Throughput drug screen in 47 multiple myeloma cell lines against the NCATS MIPE library collection: RPMI8226_ATCC cell viability assay (AID 1919871); also: nearly all actives have a fitted effect of over 30% in size; also: potency is read from the fitted curve at half-maximal effect
Summary of the method: as §1

[9] = Quantitative High-Throughput drug screen in 47 multiple myeloma cell lines against the NCATS MIPE library collection: OPM2_DSMZ cell viability assay (AID 1919872); also: nearly all actives have a fitted effect of over 30% in size; also: potency is read from the fitted curve at half-maximal effect
Summary of the method: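 Myeloma cell lines, 500 cells per well, exposed to MIPE 4.0 library compounds for 48 h at 37C, 5% CO2. Viability from ATP by CellTiter-Glo luminescence; normalised to DMSO (100%) and media-only (0%) wells.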

[10] = Quantitative High-Throughput drug screen in 47 multiple myeloma cell lines against the NCATS MIPE library collection: MM1R_ATCC cell viability assay (AID 1918981); also: nearly all actives have a fitted effect of over 35% in size; also: potency is read from the fitted curve at half-maximal effect
Summary of the method: as §1

[11] = Quantitative High-Throughput drug screen in 47 multiple myeloma cell lines against the NCATS MIPE library collection: MM1S_ATCC cell viability assay (AID 1918980); also: nearly all actives have a fitted effect of over 45% in size; also: potency is read from the fitted curve at half-maximal effect
Summary of the method: as §1

[12] = Quantitative High-Throughput drug screen in 47 multiple myeloma cell lines against the NCATS MIPE library collection: L363_DSMZ cell viability assay (AID 1918984); also: nearly all actives have a fitted effect of over 40% in size; also: potency is read from the fitted curve at half-maximal effect
Summary of the method: as §1

[13] = Quantitative High-Throughput drug screen in 47 multiple myeloma cell lines against the NCATS MIPE library collection: XG6_PLB cell viability assay (AID 1919865); also: nearly all actives have a fitted effect of over 40% in size; also: potency is read from the fitted curve at half-maximal effect
Summary of the method: as §1

[14] = Quantitative High-Throughput drug screen in 47 multiple myeloma cell lines against the NCATS MIPE library collection: PE2_PLB cell viability assay (AID 1919869); also: nearly all actives have a fitted effect of over 35% in size
Summary of the method: as §1

[15] = Quantitative High-Throughput drug screen in 47 multiple myeloma cell lines against the NCATS MIPE library collection: OPM1_PLB cell viability assay (AID 1918989); also: nearly all actives have a fitted effect of over 40% in size; also: potency is read from the fitted curve at half-maximal effect
Summary of the method: as §1

[16] = Quantitative High-Throughput drug screen in 47 multiple myeloma cell lines against the NCATS MIPE library collection: OCIMY7_PLB cell viability assay (AID 1918987); also: nearly all actives have a fitted effect of over 65% in size; also: potency is read from the fitted curve at half-maximal effect
Summary of the method: as §1

[17] = Quantitative High-Throughput drug screen in 47 multiple myeloma cell lines against the NCATS MIPE library collection: UTMC2_PLB cell viability assay (AID 1919868); also: nearly all actives have a fitted effect of over 55% in size; also: potency is read from the fitted curve at half-maximal effect
Summary of the method: as §1

[18] = Quantitative High-Throughput drug screen in 47 multiple myeloma cell lines against the NCATS MIPE library collection: KMS34_JCRB cell viability assay (AID 1918985); also: nearly all actives have a fitted effect of over 40% in size; also: potency is read from the fitted curve at half-maximal effect
Summary of the method: as §1

[19] = Quantitative High-Throughput drug screen in 47 multiple myeloma cell lines against the NCATS MIPE library collection: OCIMY5_PLB cell viability assay (AID 1918988); also: nearly all actives have a fitted effect of over 65% in size; also: potency is read from the fitted curve at half-maximal effect
Summary of the method: as §1

[20] = Quantitative High-Throughput drug screen in 47 multiple myeloma cell lines against the NCATS MIPE library collection: VP6_DJ cell viability assay (AID 1919867); also: nearly all actives have a fitted effect of over 40% in size; also: potency is read from the fitted curve at half-maximal effect
Summary of the method: as §1

Cc1cccc(C#Cc2ccccc2)n1
active: Potency [6] 14.8 µM | Potency [8] 3.72 µM
inactive: Potency [1] | Potency [2] | Potency [3] | viability [4] 120% | Potency [5] | Potency [7] | Potency [9]

Cc1c(OCC(F)(F)F)ccnc1CS(=O)c1nc2ccccc2[nH]1 (stereo not drawn)
inactive: Potency [1] | Potency [2] | viability [4] 128% | Potency [8] | Potency [9]
active: Potency [10] 0.833 µM

COc1c2occc2cc2ccc(=O)oc12
inactive: Potency [10] | Potency [2] | Potency [3] | Potency [12] | viability [4] 118% | Potency [5] | Potency [13] | Potency [14] | Potency [7] | Potency [9]
active: Potency [11] 18.7 µM | Potency [6] 5.9 µM

O=C1CCc2ccc(OCCCCN3CCN(c4cccc(Cl)c4Cl)CC3)cc2N1
active: Potency [3] 18.7 µM | Potency [15] 18.7 µM | Potency [6] 23.5 µM
inactive: Potency [1] | viability [4] 132% | Potency [9]

O=C(O)c1cn(-c2ccc(F)cc2)c2cc(N3CCNCC3)c(F)cc2c1=O
inactive: Potency [10] | Potency [2] | Potency [3] | Potency [16] | Potency [15] | Potency [13] | Potency [6] | Potency [17] | Potency [14] | Potency [7] | Potency [8] | Potency [9]
active: Potency [11] 20.9 µM

CCOC(=O)C(C)Oc1cccc2c(=O)n(CC(=O)Nc3ccc4c(c3)OCCO4)ccc12 (stereo not drawn)
active: Potency [12] 9.35 µM
inactive: Potency [1] | Potency [18] | Potency [16] | Potency [13] | Potency [6] | Potency [14] | Potency [7] | Potency [8]

O=c1cc(N2CCOCC2)oc2c(-c3ccccc3)cccc12
active: Potency [11] 14.8 µM | Potency [10] 7.43 µM | Potency [2] 11.8 µM | Potency [3] 10.5 µM | Potency [18] 11.8 µM | Potency [19] 13.2 µM | Potency [4] 14.8 µM | Potency [5] 18.7 µM
inactive: Potency [12]

CN(C)CCc1c[nH]c2ccc(Cn3cncn3)cc12
inactive: Potency [1] | Potency [10] | Potency [2] | Potency [18] | Potency [15] | viability [4] 127% | Potency [5] | Potency [6] | Potency [17] | Potency [14] | Potency [7] | Potency [8] | Potency [9]
active: Potency [20] 2.09 µM

c1cnc2cc3c(cc2n1)C1CNCC3C1
inactive: Potency [1] | Potency [10] | Potency [2] | Potency [3] | Potency [19] | Potency [5] | Potency [6] | Potency [14] | Potency [7] | Potency [9]

CC(=O)O[C@H]1C(=O)[C@@]2(C)C([C@H](OC(=O)c3ccccc3)[C@]3(O)C[C@H](OC(=O)[C@H](O)[C@@H](NC(=O)c4ccccc4)c4ccccc4)C(C)=C1C3(C)C)[C@]1(OC(C)=O)CO[C@@H]1C[C@@H]2O (stereo partly drawn)
active: Potency [4] 0.0033 µM
inactive: Potency [11] | Potency [10] | Potency [2] | Potency [3] | Potency [19] | Potency [5] | Potency [6] | Potency [20] | Potency [14] | Potency [7] | Potency [8]

CC(C)[N+]1(C)[C@@H]2CC[C@H]1CC(OC(=O)C(CO)c1ccccc1)C2 (stereo partly drawn)
inactive: Potency [11] | Potency [10] | Potency [2] | Potency [3] | Potency [19] | viability [4] 150% | Potency [5] | Potency [13] | Potency [14] | Potency [8] | Potency [9]
active: Potency [12] 14.8 µM | Potency [20] 14.8 µM

CCOC(=O)c1c(C)n(C)c2ccc(O)cc12
inactive: Potency [1] | Potency [10] | Potency [2] | Potency [12] | Potency [15] | viability [4] 121% | Potency [14] | Potency [8] | Potency [9]
active: Potency [18] 3.72 µM | Potency [19] 3.72 µM | Potency [6] 6.62 µM

CCN(CC)C(=S)SSC(=S)N(CC)CC
active: Potency [11] 0.0093 µM | Potency [10] 0.0093 µM | Potency [2] 0.0209 µM | Potency [3] 0.0118 µM | Potency [16] 0.001 µM | Potency [19] 0.0059 µM | Potency [4] 0.0105 µM | Potency [5] 0.0059 µM | Potency [13] 0.001 µM | Potency [6] 0.001 µM | Potency [20] 0.001 µM | Potency [17] 0.0118 µM | Potency [7] 0.001 µM | Potency [8] 0.0187 µM | Potency [9] 0.0418 µM
inactive: Potency [12]

CCN(CCO)CCCC(C)Nc1ccnc2cc(Cl)ccc12 (stereo not drawn)
inactive: Potency [1] | Potency [2] | Potency [3] | Potency [12] | Potency [19] | Potency [5] | Potency [13] | Potency [6] | Potency [20] | Potency [7] | Potency [8] | Potency [9]
